DUSP3 inh – blocks human VHR1 dual specificity phosphatase; P51452; recombinant VHR phosphatase, pNPP absorbance; inhibition, % at 13.3 µM; actives 0.52% (n = 290,000); in the data active = inhibition above about 50%
Target sequence (P51452 whole entry, looked up): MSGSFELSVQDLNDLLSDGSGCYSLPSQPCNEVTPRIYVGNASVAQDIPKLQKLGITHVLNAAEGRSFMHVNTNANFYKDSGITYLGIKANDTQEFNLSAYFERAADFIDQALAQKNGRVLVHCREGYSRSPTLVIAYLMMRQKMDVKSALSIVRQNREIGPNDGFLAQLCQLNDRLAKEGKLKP
Vc quorum ag – quorum light induction in luxS cqsA deficient V. cholerae. activation, % at 18.7 µM. actives 0.16% (n = 350,000). V. cholerae BH1578 lux reporter, luminescence, 6 h; in the data active = activation mostly above about 9.7%, no sharp cut-off
PriA SSB inh – inhibitors of Klebsiella pneumoniae PriA binding to SSB C-terminal tail; AlphaScreen SSBct-PriA binding, biotinylated peptide; inhibition, % at 33 µM; actives 0.6% (n = 430,000); in the data active = inhibition mostly above about 37%, no sharp cut-off; inactive = mostly below about 20%
CCHF vOTU inh – blocks the CCHF virus ovarian tumor domain protease; inhibition, % at 11.5 µM; AID 651958; actives 0.55% (n = 370,000); CCHFV vOTU protease, Pep-AMC fluorescence; in the data active = inhibition above about 30%
TcdB GH inh – blocks C. difficile toxin B glycohydrolase activity; P18177; TcdB glycohydrolase enzymatic assay, plate reader; inhibition, % at 9.99 µM; actives 0.24% (n = 350,000); in the data active = inhibition above about 10%
PrPC surface inh – reduces human prion protein on the cell surface; cell surface PrPC, TR-FRET read-out; AID 720596; inhibition, % at 13.8 µM; actives 0.43% (n = 370,000); in the data active = inhibition above about 24%
Of the large screens only hits and unclear results are named; the others gave an inactive call. Only some compounds are listed: those with a hit (about 1.5% of all), similar ones and a draw of the others.

Cc1cccc(NC(=O)c2ccc(N3CCCCC3)c([N+](=O)[O-])c2)n1	none (no result: TcdB GH inh)
CCOC(=O)Cc1csc(NC(=O)C2CCCN(c3ccc(-c4ccc(F)cc4)nn3)C2)n1 (stereo not drawn)	none (no result: DUSP3 inh, Vc quorum ag, CCHF vOTU inh, TcdB GH inh, PrPC surface inh)
CCN(CC)CCCC(C)NC(=O)c1c(NC(=O)c2ccccc2)sc2c1CCCC2 (stereo not drawn)	DUSP3 inh 53.9
COc1ccc(CN(C)c2ncnc(N)n2)cc1	Vc quorum ag 16.7 (no result: TcdB GH inh)
COc1ccc(OC)c(NC(=O)c2cc(S(=O)(=O)N(C)C)ccc2N2CCCC2)c1	none (no result: DUSP3 inh)
CO[C@@](C)(CNS(=O)(=O)c1cccnc1)c1ccccc1F	none (no result: DUSP3 inh, Vc quorum ag, CCHF vOTU inh, TcdB GH inh, PrPC surface inh)
O=C(CNS(=O)(=O)c1ccccc1Br)OCC(=O)N1CCc2ccccc21	none (no result: TcdB GH inh)
CC1(C)CC(=O)C=C(Nc2ccc(O)cc2)C1	TcdB GH inh 25 (no result: DUSP3 inh, PriA SSB inh)
Cc1cc(=O)[nH]c(-n2nc(C)c(CCC(=O)Nc3nc4c(C)cccc4s3)c2C)n1	none (no result: DUSP3 inh, Vc quorum ag, CCHF vOTU inh, TcdB GH inh, PrPC surface inh)
CCOc1ccc2ccccc2c1/C=N/NC(=O)CNC(=O)C(c1ccccc1)c1ccccc1	DUSP3 inh 52 (no result: PriA SSB inh)
COc1ccccc1CCNC(=O)C(C)n1nc(C)ccc1=O (stereo not drawn)	none (no result: DUSP3 inh, Vc quorum ag, CCHF vOTU inh, TcdB GH inh, PrPC surface inh)
NCCOc1ccc(-c2ccccn2)nn1	PriA SSB inh 154 (no result: DUSP3 inh, Vc quorum ag, CCHF vOTU inh, TcdB GH inh, PrPC surface inh)
Cc1cc2cc(CNC(=O)CC(C)C)ccc2n1C	DUSP3 inh 55 (no result: TcdB GH inh)
O=C(O)c1cn(-c2ccccc2)nc1-c1ccncc1	none (no result: TcdB GH inh)
O=[N+]([O-])c1c(Nc2ccccc2O)ccc2nonc12	TcdB GH inh 13
Cc1nc(-c2ccccc2NC(=O)Cn2cncn2)cs1	none (no result: DUSP3 inh, Vc quorum ag, CCHF vOTU inh, TcdB GH inh, PrPC surface inh)
O=C(NN=C/C=C/c1ccccc1[N+](=O)[O-])c1cc(-c2ccccc2)n[nH]1	none (no result: DUSP3 inh, Vc quorum ag, CCHF vOTU inh, TcdB GH inh, PrPC surface inh)
Cc1ccc(NC(=S)NNC(=O)c2ccc(N3CCOCC3)c([N+](=O)[O-])c2)cc1Cl	PriA SSB inh 38.4 (no result: TcdB GH inh)
Cc1sc(NC(=O)c2ccc(F)cc2)c(CN2CCCCC2C)c1C (stereo not drawn)	none (no result: DUSP3 inh, Vc quorum ag, CCHF vOTU inh, TcdB GH inh, PrPC surface inh)
COc1ccccc1OCCNC(=O)c1ccco1	none
O=C(NCCn1ccnc1-c1ncccn1)C1CC(=O)N(c2ccc(F)cc2)C1 (stereo not drawn)	PriA SSB inh 116 (no result: DUSP3 inh, Vc quorum ag, CCHF vOTU inh, TcdB GH inh, PrPC surface inh)
CCOc1ccc(N2CC(NS(=O)(=O)c3ccc([N+](=O)[O-])cc3)CC2=O)cc1 (stereo not drawn)	none (no result: DUSP3 inh, Vc quorum ag, CCHF vOTU inh, TcdB GH inh, PrPC surface inh)
CCOC(=O)NCc1ccc2c(c1)cc(C)n2C	DUSP3 inh 51 (no result: TcdB GH inh)
CCN(CC)c1ccc(C=NCCNS(=O)(=O)c2ccc(C)cc2)cc1	DUSP3 inh 57
Cc1cc(C)n(-c2nc(C)c(C)c(=O)n2CC(=O)NCc2ccco2)n1	none (no result: DUSP3 inh, Vc quorum ag, CCHF vOTU inh, TcdB GH inh, PrPC surface inh)
CC(C)(C)C(=O)NC(Nc1cccc2cccnc12)C(Cl)(Cl)Cl (stereo not drawn)	PriA SSB inh 87 (no result: Vc quorum ag, TcdB GH inh)
O=C(NCCOc1ccc(-c2ccccn2)nn1)c1ccco1	PriA SSB inh 116 (no result: DUSP3 inh, Vc quorum ag, CCHF vOTU inh, TcdB GH inh, PrPC surface inh)
CC1(C)Cc2cccc(OCc3ccc(C(=O)Nc4ccc(S(N)(=O)=O)cc4)cc3)c2O1	none (no result: DUSP3 inh, Vc quorum ag, CCHF vOTU inh, TcdB GH inh, PrPC surface inh)
C#Cc1ccc(CN2CCCC(C(=O)Nc3ccccc3Oc3cccnc3)C2)cc1 (stereo not drawn)	DUSP3 inh 55.6
CCN(C(=O)C1CCCCC1)c1nnc(-c2cccnc2)s1	none (no result: TcdB GH inh)
Cc1cccc(NC(=O)CCNC(=O)c2ccco2)c1	DUSP3 inh 50.8
Cc1cccc(NC(=O)c2ccc(N3CCOCC3)c([N+](=O)[O-])c2)n1	TcdB GH inh 13.1
O=C(NN=Cc1ccccn1)c1cc(-c2ccc3ccccc3c2)n[nH]1	none (no result: DUSP3 inh, Vc quorum ag, CCHF vOTU inh, TcdB GH inh, PrPC surface inh)
Cc1cc(C(=O)Nc2ccc(SC#N)cc2)c(C)o1	none (no result: DUSP3 inh, Vc quorum ag, CCHF vOTU inh, TcdB GH inh, PrPC surface inh)
Fc1cccc(NC(=S)NNc2c3ccccc3nc3ccccc23)c1	TcdB GH inh 20
O=C(NN=Cc1c(O)ccc2ccccc12)c1ccc[n+](CCO)c1	PriA SSB inh 41 (no result: DUSP3 inh, Vc quorum ag, CCHF vOTU inh, TcdB GH inh, PrPC surface inh)
CCC1(CC)NC(=O)N(CC(=O)OCC(=O)NC(=O)c2ccc(Cl)cc2)C1=O	none
CC(=O)Nc1ccc(N2CCCCC2)cc1	none (no result: TcdB GH inh)
CCn1ccc(C(=O)Nc2nc(-c3ccccn3)cs2)n1	PriA SSB inh 95 (no result: DUSP3 inh, Vc quorum ag, CCHF vOTU inh, TcdB GH inh, PrPC surface inh)
CCCCC(=O)NC(c1ccc(Cl)cc1Cl)c1ccc2cccnc2c1O (stereo not drawn)	none
CCOc1ccc(C(=O)Nc2ccc3c(c2)N(S(=O)(=O)c2ccccc2)CCC3)cc1OCC	none (no result: DUSP3 inh, Vc quorum ag, CCHF vOTU inh, TcdB GH inh, PrPC surface inh)
CCOc1cc(NC(=S)NCC2CCCO2)c(OCC)cc1NC(=O)c1ccc(F)cc1 (stereo not drawn)	TcdB GH inh 19
O=C(NCCN1CCOCC1)C1CC(=O)N(c2ccc(Cl)cc2)C1 (stereo not drawn)	DUSP3 inh 50
COCCN(Cc1ccsc1)C(=O)NCCc1ccc(OC)cc1	none (no result: DUSP3 inh, Vc quorum ag, CCHF vOTU inh, TcdB GH inh, PrPC surface inh)

Bioassay records from PubChem.
